HSF1 inhib: HSF1 inhibition; NIH3T3-HGL HSE-luciferase, MG132-induced, luminescence 8 h; active compounds read low; activity change, negative = inhibition, % at 7.5 µM (by protocol); actives 0.77% (n = 300,000); AID 2098;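 active = more than half of replicate wells show activity change below -50%, luminescence cut by over half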;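 note: luciferase reports HSF-1 transcriptional activity via heat shock element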
HSF-1 act: increases HSF-1 driven luciferase reporter signal; NIH3T3-HGL HSF-1 luciferase reporter, MG132, 8 h; 100% = twice DMSO control signal; activation, % at 9 µM; actives 1.7% (n = 300,000); AID 504408;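 active = mean replicate activation of at least 50% with a set share of replicates each reaching 50%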
FXN GAA850 act: activators of GAA850 frataxin (FXN) promoter. HEK293 lucGAA850 FXN promoter luciferase reporter, 24 h; percent of 10 µM SAHA response. actives 0.56% (n = 360,000). activation, % at 6 µM. AID 540364;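 active = activation above the average of all compounds screened plus 3 SD, cutoff fixed separately per campaign, cut at about 7.5% in these data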
DAX1 inh: NR0B1 (DAX1) inhibition; P51843; HEK293 Gal4-DAX1 luciferase reporter, luminescence; inhibition, % at 6.75 µM; actives 0.99% (n = 340,000);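 active = inhibition above the mean over all tested compounds plus 3 SD, cut at about 4.2% in these data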;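 note: inhibition shows as a rise in luminescence from relieved DAX1 repression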
Target sequence (P51843 207-470 limits assumed): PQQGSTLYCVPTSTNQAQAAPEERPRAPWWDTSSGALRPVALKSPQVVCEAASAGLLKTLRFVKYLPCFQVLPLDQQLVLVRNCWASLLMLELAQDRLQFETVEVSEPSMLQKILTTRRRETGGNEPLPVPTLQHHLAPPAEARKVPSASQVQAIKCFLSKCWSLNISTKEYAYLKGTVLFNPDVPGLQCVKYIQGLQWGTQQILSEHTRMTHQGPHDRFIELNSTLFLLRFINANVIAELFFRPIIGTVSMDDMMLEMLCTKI
AHR activator: human AHR activation | actives 2.5% (n = 320,000) | activation, % at 5 µM | P35869 | AHR-responsive luciferase reporter cells, luminescence; in the data active = activation above about 47%
GAA30 FXN cntr: activates GAA30 frataxin promoter, counter-screen for GAA850 activators; AID 588350; actives 66% (n = 1,900); shares compounds with FXN GAA850 act; activation, % at 6 µM; HEK293 lucGAA30 FXN promoter luciferase, 24 h; DMSO = 0%, 5 µM ipriflavone = 100%;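 active = mean activation above the mean of solvent-only control wells plus 3 SD, cut at about 22% in these data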;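 note: counterscreen of GAA850 promoter hits where activity marks nonselective or luminescence artifacts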
FXN GAA850 conf: confirmation of GAA850 frataxin (FXN) promoter activators; activation, % at 6 µM; HEK293 lucGAA850 FXN promoter luciferase reporter, 24 h; 100% = activation by SAHA; actives 86% (n = 1,900); shares compounds with FXN GAA850 act;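 active = mean activation above a set limit taken from the primary screen, cut at about 8% in these data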
Numbers stand for hits; – = inactive; · = not tested or not shown. This is a sample that favours compounds with a hit; in the whole collection about 5.4% have one here.

SMILES	HSF1 inhib	HSF-1 act	FXN GAA850 act	DAX1 inh	AHR activator	GAA30 FXN cntr	FXN GAA850 conf
O=C(c1cc2cc(Br)ccc2s1)N1CCOCC1	–	–	–	–	–	·	·
O=C(Cc1ccccc1)NN=Cc1ccccc1	·	·	–	–	·	·	·
O=C(Nc1cc(Cl)c(Cl)cc1Cl)c1cccnc1	–	–	–	–	–	·	·
CC(CCc1ccccc1)NC(=O)COC(=O)c1ccc([N+](=O)[O-])cc1 (stereo unspecified)	–	–	–	–	–	·	·
Cn1c2ccccc2c(=O)c2cc(NCCCN3CCOCC3)ccc21	·	·	17.2	–	–	142.6	58.4
N/C(=N\OC(=O)c1cccs1)c1cccc(Br)c1	–	–	8.0	–	–	57	–
Cc1ccc(S(=O)(=O)N2c3ccccc3NC(=O)CC2C)cc1 (stereo unspecified)	–	–	–	–	–	·	·
COc1cc2c(cc1OC)/C(=C/C(=O)c1ccccc1)NCC2	–	–	8.5	–	–	29	15
Cc1sc(N)nc1-c1ccc2c(c1)OCCO2	–	–	–	–	–	·	·
S=C(c1ccc(-c2ccccc2Cl)o1)N1CCCCC1	–	–	8.6	–	–	112.8	39.2
COc1ccc(CC(N)c2csc(NC(=O)Nc3ccccc3Oc3ccccc3)n2)cc1 (stereo unspecified)	·	·	8.1	·	·	–	–
CN(C)c1ccc(O)c2c1CC1CC3C(N(C)C)C(=O)C(C(N)=O)=C(O)[C@@]3(O)C(=O)C1=C2O (stereo partly specified)	–	–	25.0	–	–	23.6	–
CC1=CC(C)=Nc2ccccc2N1	–	–	7.9	–	–	79.0	18.1
Cc1ccc(OCCSc2nc3ccccc3n2CC(=O)O)cc1	–	–	–	–	–	·	·
CC(CN1CCCCC1)OC(=O)c1ccc2c(c1)OCCO2 (stereo unspecified)	–	–	–	–	–	·	·
Cc1ccc(/C=N/NC(=O)C(C)Oc2ccccc2[N+](=O)[O-])s1 (stereo unspecified)	–	–	11.0	–	–	25.6	–
COc1cc2c(cc1OC)C(C)N(S(=O)(=O)c1cccs1)CC2 (stereo unspecified)	–	–	–	–	·	·	·
COc1ccc(NC(=O)CSc2nc(C)cs2)c(OC)c1	–	–	–	–	–	·	·
CCCC(=O)N1CCC1(C)C(=O)NS(=O)(=O)c1ccc(C(C)(C)C)cc1 (stereo unspecified)	·	·	–	·	·	·	·
CC(=O)c1ccc(NC(=S)N(C)C2CCN(C)CC2)cc1	–	–	14.4	–	–	22.1	–
CCCc1cc(C(=O)Nc2cc(C)ccc2O)no1	–	119.6	10.1	–	–	90.9	42.8
COCC(=O)NCCc1nc2ccccc2[nH]1	–	–	16.5	–	–	22.4	7.9
Cn1cc(C2=C(c3ccc(Cl)cc3Cl)C(=O)NC2=O)c2ccccc21	–	–	12	–	–	–	9.2
COc1ccc(-c2cnnc(N/N=C/c3ccc(O)cc3)n2)cc1	–	100.9	7.6	–	–	67.6	36.0
O=C(CSc1nc2c(oc3ccccc32)c(=O)n1CC1CCCO1)NCc1ccccc1 (stereo unspecified)	–	–	–	–	–	·	·
SMILES	HSF1 inhib	HSF-1 act	FXN GAA850 act	DAX1 inh	AHR activator	GAA30 FXN cntr	FXN GAA850 conf
Cc1ccc(N2CC(NS(=O)(=O)c3cccs3)CC2=O)cc1 (stereo unspecified)	–	–	–	–	–	·	·
COc1ccc(OC)c2c(C)c(C)[nH]c12	–	–	–	–	–	·	·
CCN(CC)S(=O)(=O)c1cc(NC(=O)CSc2nc3c(cc2C#N)C(=O)CC(C)(C)C3)ccc1C	–	–	10.2	–	–	–	–
CCCCn1c(SCc2ccc(Cl)cc2)nc2c1c(=O)[nH]c(=O)n2C	–	–	8.9	–	–	–	10.1
O=C(Nc1ccccc1)c1ccc(-c2ccccc2)s1	–	–	–	–	–	·	·
CCC(=O)Nc1cc2c(cc1Cl)-c1ccccc1C2	·	·	8.4	–	·	85.5	30.7
CCOC(=O)C/C(=N\Nc1ncnc2ccccc12)c1ccccc1	–	–	8.3	–	69.3	83.8	35.4
COc1ccc(N(CC(=O)NC2CCCCC2)C(=O)c2ccc(C)s2)c(OC)c1	–	–	–	–	–	·	·
O=c1oc2ccccc2cc1-c1nc2ccccc2o1	–	–	8.4	–	–	122	37
C=CCNc1nc(Nc2ccccc2F)nc(OCC)n1	–	–	9.4	–	–	80	36

Source: PubChem
